Values joined by “and” are separate entries in the source; they are usually repeats but may differ in a detail not shown here. Equal entries are not always repeated. Screen size: about 330,000 compounds; about 1,800 (0.55%) were called active. Rule as the data show it: active = growth inhibition above about 68%; inactive = the rest. The entries come from a sample that favours actives as a whole. More than one record can exist for a structure, and the calls need not agree.

This assay is described as follows: growth inhibition of ugtP-null S. aureus, primary screen, RN4220 ugtP deletion, OD600 (AID 1259309).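 Also: plate controls were untreated wells for no effect and antibiotic for full effect.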 The conditions noted are these: 16 h, stronger effect = higher value.
As to `CC(=O)NC(Cc1ccccc1)C(=O)NC1CCN(c2ncccc2[N+](=O)[O-])CC1` (configuration not stated), the growth inhibition was 7.02% (inactive).

Turning to `Cc1c(CCO)sc[n+]1CC(=O)OC12CC3CC(CC(C3)C1)C2`, the growth inhibition was 7.76% (inactive).

Regarding `O=C(OCC(=O)c1c[nH]c2ccccc12)c1cccc(O)c1`, the growth inhibition is -15.2% (inactive).

Turning to `CC(C)(C)c1cc(C(=O)NN=Cc2ccccn2)n[nH]1`, the growth inhibition is 4.75% (inactive).

For `CC(=NNC(=O)c1cc(-c2ccc(Br)s2)[nH]n1)c1ccncc1`, the growth inhibition was -6.85% (inactive).

Turning to `Cc1nnc(SCC2=C(C(=O)O)N3C(=O)C(NC(=O)Cn4nc(C)c(Cl)c4C)C3SC2)s1` (configuration not stated), the growth inhibition was 97.9% (active).

Regarding `CCn1c(SCCC(C)C)nnc1-c1c[nH]c2ccccc12`, the growth inhibition is -3.66% (inactive).

As for `Cc1cc(=O)n2[nH]c(-c3cccc(Cl)c3)cc2n1`, the growth inhibition was -2.61% (inactive).

For `Oc1ccccc1C=NNc1cccc2cccnc12`, the growth inhibition is 83% (active).

`Nc1nonc1C(=O)NN=Cc1ccc([N+](=O)[O-])o1`: the growth inhibition is 70.5% (inactive).

With `CC(C)=CCCC1(C)C=Cc2c(ccc3c2[nH]c2cc(O)c(C)cc23)O1` (configuration not stated), the growth inhibition is 95.6% (active).

With `CCOc1ccc(-c2c(C(=O)NN=C(C)c3ccccc3OC)nnn2-c2nonc2N)cc1`, the growth inhibition was 7.28% (inactive).

In the case of `COc1cccc(C=NNC(=O)c2ccccc2NC(=O)c2ccco2)c1OC`, the growth inhibition is 17.5% (inactive).

Regarding `CON=CCC(=O)c1cnc(-c2ccc(Cl)cc2)s1`, the growth inhibition is 87.5% (active).

In the case of `CC(=NNc1nc(-c2ccc(Cl)cc2)cs1)c1cccs1`, the growth inhibition was -2.32% (inactive).

As to `OCCC1CC(O)C(O)[C@@]2(CCCc3ccccc3O2)O1` (some centres not stated), the growth inhibition is -2.74% (inactive) and 36.1% (inactive) and 95.4% (active).

In the case of `C=C[C@]1(C)CC(OC(=O)CSCCN(CC)CC)[C@]2(C)C(C)CC[C@]3(CCC(=O)C32)C(C)C1O` (some centres not stated), the growth inhibition is 99.9% (active) and 100% (active).

In the case of `Cn1c2ccccc2c2cc(C=NNC(=O)c3ccc(N)cc3)ccc21`, the growth inhibition was -2.18% (inactive).

Turning to `CC(=O)c1ccc(NC(=S)NC(=O)CC(C)C)cc1`, the growth inhibition is 29.6% (inactive).

Consider `O=C(CN1CCCCC1)Nc1ccc(Br)cc1C(=O)c1ccccc1Cl`, for which the growth inhibition is 88.6% (active).

On to `COc1ccccc1NC(=S)N1CCN(c2ccc(F)cc2)CC1`, for which the growth inhibition is 6.45% (inactive).

On to `O=C(NC(=S)Nc1ccc(S(=O)(=O)Nc2ncccn2)cc1)c1cccc(Br)c1`, for which the growth inhibition is -8.14% (inactive).

For `Cc1cc(C)c(C#N)c(SCC(=O)Nc2ccccc2)n1`, the growth inhibition was -0.258% (inactive).

Take `CC(=NNc1ccc(S(=O)(=O)N2CCCCC2)cn1)c1ccc(O)cc1`: the growth inhibition was -0.0996% (inactive).

With `CCCOC(=O)Nc1sc2c(c1C(=O)OCC)CCC2`, the growth inhibition is 91.5% (active).

With `CN1CCSC1=CC=C1C(=O)N(C)C(=S)N1C`, the growth inhibition is -5.24% (inactive).

In the case of `COc1ccc(O)c(C=NNC(=O)CN2CCS(=O)(=O)CC2)c1`, the growth inhibition is -0.335% (inactive).

With `N#CC1=C(SCc2ccc(C#N)cc2)N=C(N)C(c2nc(-c3ccccc3)cs2)C12CCCCC2` (configuration not stated), the growth inhibition is 92.2% (active).

As for `CC(=NNC(=O)C1CC1c1ccccc1)c1cccs1` (configuration not stated), the growth inhibition was 3.01% (inactive).

As to `O=C(Nc1ccccc1)c1nnsc1S(=O)(=O)c1ccc(Cl)cc1`, the growth inhibition is 100% (active).

In the case of `ON=C1CC2(CC(=NO)C1=NO)OCCO2`, the growth inhibition is -5.45% (inactive).

On to `Cc1ccc(-c2nc(C#N)c(NCCCn3ccnc3)o2)cc1`, for which the growth inhibition was -7.44% (inactive).

Regarding `COc1ccc(CCNC(=O)C(Sc2ccccn2)c2ccccc2)cc1OC` (configuration not stated), the growth inhibition was 9.85% (inactive).

Take `O=C(Nc1nnc(-c2ccc(Cl)cc2)o1)c1ccccc1Br`: the growth inhibition is 97.7% (active).

Take `C=CCOc1ccc(C(O)=C2C(=O)C(=O)N(CCCOC)C2c2ccc(O)c(OC)c2)cc1` (configuration not stated): the growth inhibition was 8.37% (inactive).

As to `O=C(OCc1ccc(-c2ccccc2)cc1)c1cccc(O)c1`, the growth inhibition is 100% (active).

For `COc1cc(C(=O)NCC(=O)NN=C(C)Cc2ccccc2)cc(OC)c1OC`, the growth inhibition was 1.68% (inactive).

`CC(C)NC(=O)CC(=O)NN=Cc1c(F)cccc1Cl`: the growth inhibition was -1.54% (inactive).

`Cc1ccc(-c2csc(N3CCCC3C(=O)NCCn3c(-c4ccncc4)nc4ccccc43)n2)cc1` (configuration not stated): the growth inhibition was 12.4% (inactive).

Turning to `Cc1ccc(N2C(=O)C3N=NN(CC(=O)N4N=C(c5cccc6ccccc56)CC4c4ccccc4)C3C2=O)cc1` (configuration not stated), the growth inhibition is -14.5% (inactive).

Consider `Cc1cc(N=Nc2ccc3ccccc3c2)ccc1O`, for which the growth inhibition was 100% (active).

For `Cc1ccsc1C=NNC(=O)c1ccncc1`, the growth inhibition was -0.727% (inactive).

For the compound `Cc1ccsc1C(=O)OCC(=O)c1cc(C)n(CC2CCCO2)c1C` (configuration not stated), the growth inhibition was 0.578% (inactive).

`CC(C)(C)OC(=O)NC(Cc1ccccc1)C(=O)NC(CO)C(O)C1CC1C(=O)NC1CC1` (configuration not stated): the growth inhibition is -0.531% (inactive).

As for `CCCCCCCCCCCCN1CC(=CC(=O)OCC)c2cc(C(F)(F)F)ccc2S1(=O)=O`, the growth inhibition is 2.79% (inactive).

For the compound `CCCC(C#Cc1ccc(N(C)C)cc1)=C1c2ccccc2C(=O)N1c1ccccc1`, the growth inhibition is 13.2% (inactive).

In the case of `O=C(NN=C/C=C/c1ccco1)c1cccnc1`, the growth inhibition is -1.13% (inactive).

For the compound `O=C(Nc1ccccc1)C1CC=CC2CCN(Cc3ccc(Cl)c(Cl)c3)C(=O)C21` (configuration not stated), the growth inhibition is 2.24% (inactive).

Turning to `COc1cc(NC=C2CC(=O)NC(C)=C2C#N)cc(OC)c1OC`, the growth inhibition was -2.01% (inactive).

`O=C(CSc1nc2ccccc2n1Cc1ccc(Cl)cc1)NN=Cc1ccccc1C(=O)O`: the growth inhibition is 0.317% (inactive).

Regarding `Cc1ccc(OCC(=O)NNC(=S)NCc2ccccc2)cc1`, the growth inhibition was -11.7% (inactive).

Turning to `CCC(C)Sc1ccc(C2N[C@@](C)(C(=O)OC)C3C(=O)N(C)C(=O)C23)cc1` (some centres not stated), the growth inhibition is 2.56% (inactive).

Take `O=C(CNC(=O)c1ccc(-c2ccccc2)cc1)OCc1ccc(Cl)cc1`: the growth inhibition is 19.4% (inactive).

Take `O=C(CSc1nc2ccccc2c(=O)n1-c1ccccc1F)N1CCOCC1`: the growth inhibition is -0.774% (inactive).

In the case of `CC(=NNC(=O)c1c(-c2ccccc2Cl)noc1C)c1cccc(NC(=O)C(C)C)c1`, the growth inhibition was -1.85% (inactive).

In the case of `COc1ccc(C=NNc2nn3cnnc3c3ccccc23)cc1`, the growth inhibition was 12.2% (inactive).

With `CCC(C)(C)c1ccc(OCC(=O)N(C)C)c(C(C)(C)CC)c1`, the growth inhibition is 93.1% (active).

On to `COc1cccc(C=NNC(=O)CSCC(=O)Nc2ccccc2)c1O`, for which the growth inhibition was -4.58% (inactive).

In the case of `CCOC(=O)COc1c(C=NO)cc(Cl)cc1OC`, the growth inhibition was 1.74% (inactive).

Take `O=S(=O)(NCc1ccccn1)c1ccc(Br)s1`: the growth inhibition is 5.99% (inactive).

As to `Cc1nn(-c2ccccc2)c(Cl)c1/C=C/C(=O)c1ccc(O)cc1`, the growth inhibition is 86.2% (active).

Regarding `Clc1cc(-c2ccc(C=Nn3cnnc3)o2)ccc1Br`, the growth inhibition was -3.77% (inactive).

For `O=C(COC(=O)c1cc[n+]([O-])cc1)Nc1ccc(Cl)c(C(F)(F)F)c1`, the growth inhibition is -2.28% (inactive).

Regarding `Cc1nc2c(cnn2-c2ccccc2)c(=O)n1N=Cc1ccccc1`, the growth inhibition was 6.82% (inactive).

As to `OCc1nc(CO)n(Cc2ccccc2)n1`, the growth inhibition was 13.4% (inactive).

Take `COC(=O)C1=C(c2ccc(S(C)(=O)=O)cc2)CC2CCC1N2C(=O)N1CCCC1` (configuration not stated): the growth inhibition was 2.31% (inactive).

On to `Cc1ccccc1C=Nn1c(C2CCCCC2)n[nH]c1=S`, for which the growth inhibition is -0.971% (inactive).

As to `CCOc1cc(C=NNC(=O)c2cccc(S(=O)(=O)N3CCOCC3)c2)ccc1OCC(=O)N(C)C`, the growth inhibition was 7.71% (inactive).

With `N=C1C(c2nc3ccccc3s2)=C(O)CN1NC(=O)c1ccc([N+](=O)[O-])cc1`, the growth inhibition is -0.97% (inactive).

For the compound `CCCCCCCCn1c2c(c(=N)c3c1CCC3)CCCC2`, the growth inhibition was 100% (active).

With `COc1ccc2nc(N=C(N)NC(=O)N3c4ccccc4Sc4ccccc43)nc(C)c2c1`, the growth inhibition is -21.3% (inactive).

In the case of `CSc1ccc(C2=CC(=O)CC(c3ccc(F)cc3)C2)cc1` (configuration not stated), the growth inhibition is -1.01% (inactive).

Regarding `COCc1cc(C)nc(OCC(=O)NN=Cc2ccc(C)cc2)c1C#N`, the growth inhibition is 3.45% (inactive).

Take `CC(=O)CC1c2cc(C(F)(F)F)ccc2S(=O)(=O)N1C1CCCC1` (configuration not stated): the growth inhibition is -1.55% (inactive).

Consider `CCCc1c(C(=O)NN=Cc2ccncc2)nnn1-c1nonc1N`, for which the growth inhibition is -1.92% (inactive).

With `Cc1ccc(C(=O)NC(=S)Nc2ccccc2C)cc1`, the growth inhibition was 83.5% (active).

`OCCC1CC(O)C(O)[C@]2(Cc3ccccc3O2)O1` (some centres not stated): the growth inhibition is -11.4% (inactive) and -1.82% (inactive) and 6.13% (inactive).

As to `O=C(Nc1ccc2ccccc2c1)/C(=C/c1cccc(Br)c1)NC(=O)c1ccco1`, the growth inhibition is -9.2% (inactive).

On to `COc1ccc(C=NNC(=O)c2cccc3ccccc23)c(OC)c1OC`, for which the growth inhibition is 7.75% (inactive).

In the case of `O=C(COc1ccccc1)NCC(=O)NN=C/C=C/c1ccccc1`, the growth inhibition is 2.76% (inactive).

In the case of `COc1ccc(C=NNC(=O)c2ccccc2OC)cc1COc1ccccc1[N+](=O)[O-]`, the growth inhibition was 4.98% (inactive).

As to `Cc1cc(C)cc(C(=O)NC2C(=O)N3C(C(=O)O)=C(CSc4nnc(C)s4)CSC23)c1` (configuration not stated), the growth inhibition was 100% (active).

Turning to `O=C(CN1CCCCCC1)Nc1ccc(Br)cc1[N+](=O)[O-]`, the growth inhibition is 5.98% (inactive).

For the compound `CCCCNC(=S)N(C)N=Cc1c(F)c(F)c(F)c(F)c1F`, the growth inhibition was 4.66% (inactive).

In the case of `Cc1nn(-c2ccccc2)c(C)c1C=NNC(=O)c1cc(-c2ccc(Br)s2)[nH]n1`, the growth inhibition is -11.7% (inactive).

For the compound `COc1cc(C=NNC(=S)NCCN2CCOCC2)ccc1O`, the growth inhibition is 11.5% (inactive).

Turning to `CCCCC(O)(CCCC)C(=O)NN=C(C)c1ccc(Cl)cc1`, the growth inhibition is -3.08% (inactive).

For `CCN1C(=O)C2C(C1=O)C(c1ccccc1)N1C(=O)c3ccccc3NC(=O)C21` (configuration not stated), the growth inhibition was -13.8% (inactive).

Turning to `CCC(=O)CC(c1ccc([N+](=O)[O-])cc1)c1c(O)c2ccccc2oc1=O` (configuration not stated), the growth inhibition was 12% (inactive).

In the case of `Cc1cc(C)n(C(=O)CCNC(=O)c2ccccc2Cl)n1`, the growth inhibition was -2.2% (inactive).

On to `COCCN=C1NC(c2cccc(C(F)(F)F)c2)C(C(=O)OC)=C(C)N1Cc1ccccc1` (configuration not stated), for which the growth inhibition was -23% (inactive).

Regarding `Oc1ccc(C2Nc3cccc4cccc(c34)N2)cc1`, the growth inhibition was 96.6% (active).
